Screening results from PubChem BioAssay.
This is a sample that favours compounds with a hit; in the whole collection about 1.3% have one here.
Vaccinia mCherry = inhibitors of vaccinia virus infection (mCherry reporter signal). Vaccinia virus mCherry reporter infection, fluorescence. Potency, µM (doses to about 36.5 µM), inactives show at the top dose activity change, negative = inhibition, usual class: inhibitors. actives 0.63% (n = 310,000). AID 720579; calls by dose curve; tested in A549 cells; note: % is set by controls: 0 for no effect and ±100 for the full control effect; nearly all actives have a fitted effect of over 35% in size
AmpC detergent = blocks E. coli AmpC beta-lactamase in detergent assay. AmpC hydrolysis of nitrocefin, absorbance 480 nm, 0.01% Triton. Potency, µM (series often up to 114 µM), for inactives: top-dose activity change, negative = inhibition, usual class: inhibitors. actives 0.041% (n = 370,000);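 note: 0% = no-compound wells and -100% = no-enzyme wells; nearly all actives have a fitted effect of over 25% in size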
Target sequence (P00811 whole entry, looked up): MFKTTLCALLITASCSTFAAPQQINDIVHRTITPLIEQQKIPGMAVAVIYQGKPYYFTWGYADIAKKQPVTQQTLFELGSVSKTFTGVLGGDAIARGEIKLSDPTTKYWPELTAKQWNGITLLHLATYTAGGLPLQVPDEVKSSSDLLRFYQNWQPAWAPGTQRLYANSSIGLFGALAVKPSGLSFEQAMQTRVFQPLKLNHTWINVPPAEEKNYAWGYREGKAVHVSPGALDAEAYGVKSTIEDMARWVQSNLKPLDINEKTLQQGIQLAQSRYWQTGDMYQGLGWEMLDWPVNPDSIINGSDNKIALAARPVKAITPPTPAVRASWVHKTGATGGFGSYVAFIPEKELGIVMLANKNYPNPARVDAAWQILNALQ
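20 mM phosphate pH 7.0 + 0.01% (detergent screen) or 0.0001% Triton X-100; 5.3 nM AmpC reagent; cpd preinc 15 min RT; nitrocefin (800 uM stock) to start; A480 q20 s × 4 min; Activity was normalised to no-enzyme and no-compound control wells.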
SARS PLpro yeast = SARS-CoV PLP inhibition in yeast | S. cerevisiae expressing SARS-CoV PLpro, growth rescue | Potency, µM (titrated, usually from 32.9 µM), for the others: at the highest dose activity, positive = growth rescue, actives largely listed as activators | actives 0.19% (n = 330,000); calls by dose curve; note: 0% is about no effect; nearly all actives have a fitted effect of over 55% in size
AMA1-RON2 inh = inhibitors of Plasmodium falciparum AMA1-RON2 interaction. actives 0.2% (n = 360,000). Potency, µM (highest dose often 58.2 µM), for inactives: at the top dose activity change, negative = inhibition, usual class: inhibitors. AlphaScreen AMA1-biotinylated RON2 peptide binding;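 note: 0% = vehicle wells and -100% = peptide control; nearly all actives have a fitted effect of over 45% in size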
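AMA1 (3D7) with his tag at 25 nM final met compounds first, then biotinylated RON2 peptide at 25 nM; detection used donor plus acceptor beads, 10 µg/mL apiece, read by AlphaScreen after 30 min at room temperature.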
AmpC inh no detg = AmpC beta-lactamase inhibition without detergent; AmpC nitrocefin hydrolysis, absorbance 480 nm, 0.0001% Triton; Potency, µM (doses to about 57.1 µM), without a hit: top-dose activity change, negative = inhibition, actives largely listed as inhibitors; actives 0.52% (n = 330,000);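 note: plate controls were no compound for no effect and no enzyme for full effect; nearly all actives have a fitted effect of over 20% in size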
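20 mM phosphate pH 7.0 + 0.01% (detergent screen) or 0.0001% Triton X-100; 5.3 nM AmpC reagent; cpd preinc 15 min RT; nitrocefin (800 uM stock) to start; A480 q20 s × 4 min; Activity was normalised to no-enzyme and no-compound control wells.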
VACV Venus inh = vaccinia inhibition (Venus reporter) | Vaccinia virus Venus reporter expression, fluorescence | Potency, µM (titrated, usually from 36.5 µM), for inactives: at the highest dose activity change, negative = inhibition, hits mostly inhibitors | actives 0.46% (n = 330,000) | AID 720580; calls by dose curve; tested in A549 cells; note: % is set by controls: 0 for no effect and ±100 for the full control effect; nearly all actives have a fitted effect of over 30% in size
* hit, by the source's call; i = inactive; ? = inconclusive; . = no result shown; ! = not confirmed by another sample; [ ] = remark or other dose. Unless noted, calls come from the whole dose curve; as a rule, active = well fitted curve in the direction sought with a large enough effect; inconclusive = small, poorly fitted or top-dose-only effect, or another doubt; inactive = no such curve, though single readings can be large; an effect the other way counts as inactive or inconclusive. Potency is the fitted concentration of half-maximal effect.

SMILES	Vaccinia mCherry	AmpC detergent	SARS PLpro yeast	AMA1-RON2 inh	AmpC inh no detg	VACV Venus inh
N#CC(c1cccc(Cl)c1)c1ccc2c(C(F)(F)F)cc(C(F)(F)F)nc2n1 (stereo not given)	.	1%	.	?	.	2.2µM*
Cc1cc(C(=O)NCC2CCC3(CCN(Cc4cccc(F)c4F)CC3)O2)n(C)n1 (stereo not given)	-3%	.	.	.	.	-23%
CC(=O)Nc1ccc(Br)c(Cl)c1	-9%	6%	-3%	4%	-17%	-12%
Cc1cc(C)c(S(=O)(=O)/N=C2\C=CC(=O)C(Cl)=C2)c(C)c1	.	?	4%	-9%	5µM*	.
COc1c(Cl)cnn(-c2ccccc2)c1=O	i	-12%	2%	-17%	-15%	-12%
C#CCOCCOCCOCCNc1nc(N2CCN(C(=O)CCCCCCCCCCNC(=O)Cn3cc(C[C@@H](C)O)nn3)CC2)nc(N2CCN(C(=O)CCCCCCCCCCNC(=O)[C@@H]([C@H](C)O)n3cc(C)nn3)CC2)n1	-26%	?	-22%	9%	255%	?
O=[N+]([O-])c1cc(Cl)ccc1NCCc1ccccn1	7%	-11%	-35%	22µM*	-14%	-9%
NC1(c2ccc(-c3nc4ccn5c(=O)[nH]nc5c4cc3-c3ccccc3)cc2)CCC1	7.9µM*	.	.	.	.	10µM*
COc1ccc2ccccc2c1CN1CCOc2ccc(CN3CCN(CCO)CC3)cc2C1	-10%	.	.	.	.	-7%
CN1N/C(=C\c2ccccc2)N=C2C(=O)N(C)C(=O)N=C21	7.9µM*	.	.	.	.	8.9µM*
CCOC(=O)c1cccc(Nc2nc(-c3cccnc3)nc3ccccc23)c1	.	-4%	-3%	-23%	30%	22µM*
COc1cccc2cc(C(=O)CS(=O)(=O)c3ccc(Cl)cc3)c(=O)oc12	.	4%	-1%	5%	16µM*	.
CN(C)c1ccc(CNC(=O)C2(C)Cc3c(-c4ccc(N(C)C)cc4)ccnc3O2)cc1 (stereo not given)	-23%	.	.	11µM*	.	?
CCc1ccc(-n2c(=O)c3c4c(sc3n(Cc3ccccc3C#N)c2=O)CCCC4)cc1	-5%	15%	.	.	.	-10%
O=C(CCl)Nc1ccccc1Sc1ccccc1	-15%	-7%	13µM*	-16%	-18%	-8%
CN(CCO)C(=O)c1cn(C2CCCN(Cc3ccc(C(F)(F)F)cc3)C2)nn1 (stereo not given)	-8%	.	.	.	.	-2%
CCOc1ccc(N(C)Cc2cc(=O)oc3ccc(OCC)cc23)cc1	-10%	2%	-5%	25µM*	-5%	-29%
CC(=O)NCCNC(=O)c1cnn(-c2nccc(-c3cc(C)sc3C)n2)c1C	-4%	.	.	.	.	-7%
c1ccc(Cc2nc3ccccc3[nH]2)cc1	i	?	9%	19%	-31%	-11%
Cc1ccccc1CS(=O)(=O)c1nnc([C@H](CC(C)C)NC(=O)OC(C)(C)C)o1	.	14µM*	-29%	32%	?	.
COC(=O)c1ccc(NC(=S)Nc2ccc3ccccc3c2)cc1	.	-1%	-10%	-10%	0.25µM*	-12%
O=C(CCl)Nc1c[nH]c(=O)[nH]c1=O	7.1µM*	?	-2%	1%	-13%	7.9µM*
CC(C)[C@H](NC(=O)OC(C)(C)C)c1nnc(S(=O)(=O)Cc2c(F)cccc2Cl)o1	i	2µM*	-12%	-2%	2.5µM*	-14%
O=C(Nc1cccc(C(=O)Nc2cccc(Br)c2)c1)c1ccccc1	.	?	-1%	-2%	14µM*	.
CCOc1ccc(C2CC(c3cccc(OC)c3)n3nc(N)nc3N2)cc1 (stereo not given)	-12%	?	-1%	-3%	4.5µM*	-10%
SMILES	Vaccinia mCherry	AmpC detergent	SARS PLpro yeast	AMA1-RON2 inh	AmpC inh no detg	VACV Venus inh
CCC(C)[C@H](NC(=O)NCCCOC(C)C)C(=O)OC (stereo not given in full)	i	5%	-1%	-4%	-6%	-12%
COCc1c(C(=O)N2CCN(C(C)C)CC2)cnn1-c1nccc(-c2cc(C)sc2C)n1	-9%	.	.	.	.	-4%
COc1cccc(CN2CCN(Cc3cccc(F)c3)CC2)c1	.	?	-10%	16µM*	-9%	.
CCOc1ccc2c(c1)-c1c(ssc1=S)C(C)(C)N2	?	-1%	-28%	19µM*	-50%	?
CN(Cc1cnc2nc(N)nc(N)c2n1)c1ccc(C(=O)N[C@@H](CCC(=O)O)C(=O)O)cc1	1µM*!	.	.	3%	.	3.2µM*
OC1=C(O)c2nc3cc(C(F)(F)F)ccc3nc21	-16%	0%	3%	28µM*	-28%	13%
Clc1ccc(/C=C/c2ccnc3ccccc23)c(Cl)c1	-14%	.	.	.	.	?
CC(C)[C@H](N)C(=O)N[C@H]1CCC2C3CC=C4C[C@@H](O)CC[C@]4(C)C3CC[C@@]21C (stereo not given in full)	?	.	.	-6%	.	13µM*
Cc1cccn2cc(CCNS(=O)(=O)c3cccc([N+](=O)[O-])c3)nc12	i	0%	-3%	-8%	2%	-5%
CCC1=C(CC2NCCc3ccccc32)CC2c3cc(OC)c(OC)cc3CCN2C1 (stereo not given)	3.5µM*	.	.	-25%	.	3.5µM*
CCN(CC)CCOC(=O)C(Cc1ccco1)Cc1cccc2ccccc12 (stereo not given)	-2%	.	.	25µM*	.	-22%
Cc1ccc(CNC(=O)CN2C(=O)COc3ccc(C)cc32)cc1	.	-3%	2%	9%	-8%	.
Cn1c(SCc2ccccc2)nnc1-c1c[nH]c2ccccc12	-10%	?	-5%	-4%	25µM*	-7%
CCCCC(=O)NC(c1cccs1)c1cc(Cl)c2cccnc2c1O (stereo not given)	?	8%	8%	70%	-26%	?
Cc1cccc(NC(=O)COC(=O)C2C3CC4OC(=O)C2C4C3)c1C (stereo not given)	i	2%	2%	0%	-7%	-18%
Cc1ccc(F)cc1C(=O)N1CCOCC1c1cc(C(=O)NCc2ccccc2)no1 (stereo not given)	28%	.	.	3%	.	-9%
Nc1ccc(Oc2ccccc2-c2ccccc2)cc1	-23%	.	.	22µM*	.	-19%
CCOC(=O)c1c(NC(=O)CSc2nnc(-c3c[nH]c4ccccc34)n2CC)sc2c1CCCC2	-12%	-5%	4%	-3%	1.4µM*	?
